Here are results for five molecules from ChEMBL document CHEMBL1961873, “Compounds: GSK PKIS; Assays: Nanosyn kinase panel” (2012).

Assay [1] addresses Mast/stem cell growth factor receptor Kit (Homo sapiens) (UniProt P10721). The settings on record: at 1 µM.
Assay [2] has as its system Mast/stem cell growth factor receptor Kit (Homo sapiens), P10721 [D816V]. The settings on record: at 0.1 µM.
The test system is the same in assay [3]. The note with it: at 1 µM.
Assay [4] concerns Mast/stem cell growth factor receptor Kit (Homo sapiens), P10721 [T670I]. The settings on record: at 0.1 µM.
Chain of Mast/stem cell growth factor receptor Kit (Homo sapiens), P10721 [T670I] (P10721 whole entry T670I): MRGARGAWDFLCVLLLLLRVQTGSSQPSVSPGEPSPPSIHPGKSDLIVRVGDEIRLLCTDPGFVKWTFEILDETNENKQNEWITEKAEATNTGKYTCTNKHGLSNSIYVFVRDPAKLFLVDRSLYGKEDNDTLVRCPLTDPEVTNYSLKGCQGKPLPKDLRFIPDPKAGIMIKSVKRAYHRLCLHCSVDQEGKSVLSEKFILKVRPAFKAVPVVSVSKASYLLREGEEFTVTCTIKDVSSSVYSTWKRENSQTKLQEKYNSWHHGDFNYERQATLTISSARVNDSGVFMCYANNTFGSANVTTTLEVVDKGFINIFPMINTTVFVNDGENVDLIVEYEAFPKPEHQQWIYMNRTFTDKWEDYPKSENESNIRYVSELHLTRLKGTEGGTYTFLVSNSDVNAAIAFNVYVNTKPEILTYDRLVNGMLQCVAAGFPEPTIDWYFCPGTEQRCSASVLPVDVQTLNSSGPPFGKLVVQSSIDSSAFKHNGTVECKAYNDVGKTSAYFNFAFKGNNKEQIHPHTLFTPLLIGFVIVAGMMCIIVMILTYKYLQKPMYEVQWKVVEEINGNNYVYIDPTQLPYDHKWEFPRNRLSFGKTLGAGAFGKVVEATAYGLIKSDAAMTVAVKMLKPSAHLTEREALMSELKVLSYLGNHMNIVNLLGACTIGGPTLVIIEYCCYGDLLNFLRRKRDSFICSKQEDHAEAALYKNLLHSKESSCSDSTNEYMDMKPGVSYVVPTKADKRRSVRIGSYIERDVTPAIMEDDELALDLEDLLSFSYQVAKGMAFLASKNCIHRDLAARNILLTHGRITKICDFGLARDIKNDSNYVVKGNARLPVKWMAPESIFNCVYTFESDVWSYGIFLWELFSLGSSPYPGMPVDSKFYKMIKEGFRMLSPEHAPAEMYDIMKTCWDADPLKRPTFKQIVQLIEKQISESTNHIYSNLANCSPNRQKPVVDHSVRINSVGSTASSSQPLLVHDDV
Assay [5] shares this test system. The settings on record: at 1 µM.
Assay [6] has as its system Mast/stem cell growth factor receptor Kit (Homo sapiens), P10721 [V560G]. The settings on record: at 0.1 µM.
The test system is the same in assay [7]. The note with it: at 1 µM.
For assay [8], the target named is Tyrosine-protein kinase Lck (Homo sapiens) (UniProt P06239). The note with it: at 0.1 µM.
Chain of Tyrosine-protein kinase Lck (Homo sapiens) (P06239 2-509 limits assumed): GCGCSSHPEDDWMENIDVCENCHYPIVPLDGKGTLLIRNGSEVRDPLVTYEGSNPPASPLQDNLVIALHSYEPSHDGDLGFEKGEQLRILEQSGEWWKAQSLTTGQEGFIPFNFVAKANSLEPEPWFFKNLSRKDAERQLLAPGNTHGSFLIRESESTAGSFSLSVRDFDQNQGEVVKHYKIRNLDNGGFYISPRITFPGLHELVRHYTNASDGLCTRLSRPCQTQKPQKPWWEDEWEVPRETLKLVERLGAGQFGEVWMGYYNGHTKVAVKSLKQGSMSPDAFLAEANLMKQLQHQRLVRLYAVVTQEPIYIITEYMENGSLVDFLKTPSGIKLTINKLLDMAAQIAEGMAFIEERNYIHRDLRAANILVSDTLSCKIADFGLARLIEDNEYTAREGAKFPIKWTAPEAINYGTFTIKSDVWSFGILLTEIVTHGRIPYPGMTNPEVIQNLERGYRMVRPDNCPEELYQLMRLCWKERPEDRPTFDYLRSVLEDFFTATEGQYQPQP
For assay [9] the target is unchanged. The settings on record: at 1 µM.
Assay [10] addresses Leukocyte tyrosine kinase receptor (Homo sapiens) (UniProt P29376). The note with it: at 0.1 µM.
The target is the same in assay [11]. The settings on record: at 1 µM.
The target of assay [12] is Tyrosine-protein kinase Lyn (Homo sapiens) (UniProt P07948). The note with it: at 0.1 µM.
Chain of Tyrosine-protein kinase Lyn (Homo sapiens) (P07948 2-512 limits assumed): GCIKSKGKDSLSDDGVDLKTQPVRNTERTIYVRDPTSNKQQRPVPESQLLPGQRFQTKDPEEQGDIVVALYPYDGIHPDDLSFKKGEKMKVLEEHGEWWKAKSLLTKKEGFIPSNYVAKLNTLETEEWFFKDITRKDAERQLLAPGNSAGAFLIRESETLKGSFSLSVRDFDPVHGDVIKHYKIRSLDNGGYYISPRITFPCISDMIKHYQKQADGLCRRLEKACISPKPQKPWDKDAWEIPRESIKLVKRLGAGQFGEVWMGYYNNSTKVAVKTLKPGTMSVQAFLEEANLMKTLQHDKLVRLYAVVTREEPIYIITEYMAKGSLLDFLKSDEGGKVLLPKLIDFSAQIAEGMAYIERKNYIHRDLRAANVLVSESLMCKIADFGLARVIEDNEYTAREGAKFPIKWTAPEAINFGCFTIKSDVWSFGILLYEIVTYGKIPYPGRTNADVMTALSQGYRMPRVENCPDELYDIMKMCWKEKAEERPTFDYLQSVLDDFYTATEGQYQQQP
For assay [13] the target is unchanged. The settings on record: at 1 µM.
Assay [14] shares this target. The settings on record: at 0.1 µM. The source holds these as a separate data set.
For assay [15] the target is unchanged. The settings on record: at 1 µM. The source holds these as a separate data set.
Assay [16] has as its target T1, Tyrosine-protein kinase Mer (Homo sapiens) (UniProt Q12866).
T1 sequence (whole entry): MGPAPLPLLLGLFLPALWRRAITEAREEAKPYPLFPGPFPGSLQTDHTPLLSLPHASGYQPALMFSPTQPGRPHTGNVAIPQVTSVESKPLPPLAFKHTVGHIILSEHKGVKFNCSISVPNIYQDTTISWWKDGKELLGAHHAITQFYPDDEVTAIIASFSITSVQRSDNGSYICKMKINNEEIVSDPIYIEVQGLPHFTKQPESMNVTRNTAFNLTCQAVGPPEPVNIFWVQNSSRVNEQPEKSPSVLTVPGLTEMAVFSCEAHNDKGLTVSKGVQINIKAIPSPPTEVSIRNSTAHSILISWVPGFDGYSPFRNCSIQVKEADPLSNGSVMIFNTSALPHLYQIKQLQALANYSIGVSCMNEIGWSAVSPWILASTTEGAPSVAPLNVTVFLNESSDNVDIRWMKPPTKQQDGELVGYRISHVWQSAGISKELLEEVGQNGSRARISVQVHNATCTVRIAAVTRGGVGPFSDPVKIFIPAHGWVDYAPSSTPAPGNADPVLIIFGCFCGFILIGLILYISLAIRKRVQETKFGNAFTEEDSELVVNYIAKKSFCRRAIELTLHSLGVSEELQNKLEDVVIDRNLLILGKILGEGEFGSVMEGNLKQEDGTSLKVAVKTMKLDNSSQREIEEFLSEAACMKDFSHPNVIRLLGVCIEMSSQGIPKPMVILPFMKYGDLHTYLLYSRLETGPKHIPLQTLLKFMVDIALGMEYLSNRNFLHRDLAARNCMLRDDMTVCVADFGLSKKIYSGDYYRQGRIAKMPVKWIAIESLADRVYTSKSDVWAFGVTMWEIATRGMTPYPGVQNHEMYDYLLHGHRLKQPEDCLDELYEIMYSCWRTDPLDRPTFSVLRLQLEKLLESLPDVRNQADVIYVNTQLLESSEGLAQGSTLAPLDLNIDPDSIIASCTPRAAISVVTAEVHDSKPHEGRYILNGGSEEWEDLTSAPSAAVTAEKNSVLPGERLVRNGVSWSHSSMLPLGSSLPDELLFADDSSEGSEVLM
The note with it: at 0.1 µM.

Assay [17] addresses T1, Tyrosine-protein kinase Mer (Homo sapiens). The note with it: at 1 µM.
For assay [18], the target named is Hepatocyte growth factor receptor (Homo sapiens) (UniProt P08581). The note with it: at 0.1 µM.
Chain of Hepatocyte growth factor receptor (Homo sapiens) (P08581 whole entry): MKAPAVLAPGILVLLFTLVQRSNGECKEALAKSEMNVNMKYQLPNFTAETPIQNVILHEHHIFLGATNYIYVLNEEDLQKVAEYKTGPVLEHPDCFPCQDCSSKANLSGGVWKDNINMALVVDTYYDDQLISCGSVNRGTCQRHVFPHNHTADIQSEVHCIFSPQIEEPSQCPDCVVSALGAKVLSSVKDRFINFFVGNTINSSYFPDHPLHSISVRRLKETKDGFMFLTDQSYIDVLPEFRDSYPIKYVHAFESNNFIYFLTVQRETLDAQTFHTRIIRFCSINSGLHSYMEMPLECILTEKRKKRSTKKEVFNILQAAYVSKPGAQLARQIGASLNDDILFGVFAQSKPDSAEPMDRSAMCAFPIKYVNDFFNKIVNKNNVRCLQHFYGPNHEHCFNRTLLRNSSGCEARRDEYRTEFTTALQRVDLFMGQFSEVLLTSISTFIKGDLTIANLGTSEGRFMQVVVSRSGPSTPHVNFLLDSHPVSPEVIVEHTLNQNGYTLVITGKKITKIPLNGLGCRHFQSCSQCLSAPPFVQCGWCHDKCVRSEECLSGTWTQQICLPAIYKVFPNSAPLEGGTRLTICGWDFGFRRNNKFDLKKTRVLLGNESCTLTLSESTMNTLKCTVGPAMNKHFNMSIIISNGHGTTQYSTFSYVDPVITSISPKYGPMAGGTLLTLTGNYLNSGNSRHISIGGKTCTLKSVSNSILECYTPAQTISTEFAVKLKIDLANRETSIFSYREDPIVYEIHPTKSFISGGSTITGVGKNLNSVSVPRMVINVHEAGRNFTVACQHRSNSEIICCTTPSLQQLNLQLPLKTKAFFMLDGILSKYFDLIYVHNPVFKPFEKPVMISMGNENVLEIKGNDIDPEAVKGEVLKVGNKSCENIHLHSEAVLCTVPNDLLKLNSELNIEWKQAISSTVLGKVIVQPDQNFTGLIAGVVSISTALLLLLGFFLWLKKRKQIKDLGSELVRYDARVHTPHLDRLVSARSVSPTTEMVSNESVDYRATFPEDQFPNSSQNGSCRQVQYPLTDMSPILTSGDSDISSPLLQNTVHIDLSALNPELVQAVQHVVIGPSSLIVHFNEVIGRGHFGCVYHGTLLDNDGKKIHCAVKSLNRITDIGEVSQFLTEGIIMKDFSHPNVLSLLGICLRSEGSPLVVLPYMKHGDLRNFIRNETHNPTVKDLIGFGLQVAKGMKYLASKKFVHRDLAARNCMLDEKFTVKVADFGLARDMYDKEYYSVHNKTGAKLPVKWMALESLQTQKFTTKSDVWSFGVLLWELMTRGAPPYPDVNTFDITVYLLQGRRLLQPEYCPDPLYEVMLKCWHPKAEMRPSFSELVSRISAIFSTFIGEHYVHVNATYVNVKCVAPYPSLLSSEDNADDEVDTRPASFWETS
The target is the same in assay [19]. The settings on record: at 1 µM.
Assay [20] deals with T2, Muscle, skeletal receptor tyrosine-protein kinase (Homo sapiens) (UniProt O15146).
T2 sequence (whole entry): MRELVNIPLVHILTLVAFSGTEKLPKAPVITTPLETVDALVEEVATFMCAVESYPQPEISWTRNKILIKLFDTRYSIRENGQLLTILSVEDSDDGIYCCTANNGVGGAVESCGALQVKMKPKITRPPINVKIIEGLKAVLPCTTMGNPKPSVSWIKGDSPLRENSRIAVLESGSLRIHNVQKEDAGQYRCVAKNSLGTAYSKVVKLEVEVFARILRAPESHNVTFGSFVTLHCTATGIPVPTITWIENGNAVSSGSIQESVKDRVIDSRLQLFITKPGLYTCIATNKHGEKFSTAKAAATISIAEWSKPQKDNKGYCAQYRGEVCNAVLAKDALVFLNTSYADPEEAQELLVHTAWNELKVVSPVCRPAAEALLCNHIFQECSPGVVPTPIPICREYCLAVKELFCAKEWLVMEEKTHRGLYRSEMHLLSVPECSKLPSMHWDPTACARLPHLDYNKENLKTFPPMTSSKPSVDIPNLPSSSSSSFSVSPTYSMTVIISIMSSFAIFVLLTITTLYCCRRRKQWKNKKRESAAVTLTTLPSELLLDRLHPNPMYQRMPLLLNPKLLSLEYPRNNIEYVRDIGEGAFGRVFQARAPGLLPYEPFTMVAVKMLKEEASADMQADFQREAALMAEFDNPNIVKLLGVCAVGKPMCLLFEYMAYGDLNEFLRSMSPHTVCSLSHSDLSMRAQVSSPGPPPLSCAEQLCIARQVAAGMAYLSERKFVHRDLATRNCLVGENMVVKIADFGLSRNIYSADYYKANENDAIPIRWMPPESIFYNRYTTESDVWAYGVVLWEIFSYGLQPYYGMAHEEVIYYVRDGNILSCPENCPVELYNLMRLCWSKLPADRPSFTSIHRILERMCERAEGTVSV
The note with it: at 0.1 µM.

Chain of Leukocyte tyrosine kinase receptor (Homo sapiens) (P29376 whole entry): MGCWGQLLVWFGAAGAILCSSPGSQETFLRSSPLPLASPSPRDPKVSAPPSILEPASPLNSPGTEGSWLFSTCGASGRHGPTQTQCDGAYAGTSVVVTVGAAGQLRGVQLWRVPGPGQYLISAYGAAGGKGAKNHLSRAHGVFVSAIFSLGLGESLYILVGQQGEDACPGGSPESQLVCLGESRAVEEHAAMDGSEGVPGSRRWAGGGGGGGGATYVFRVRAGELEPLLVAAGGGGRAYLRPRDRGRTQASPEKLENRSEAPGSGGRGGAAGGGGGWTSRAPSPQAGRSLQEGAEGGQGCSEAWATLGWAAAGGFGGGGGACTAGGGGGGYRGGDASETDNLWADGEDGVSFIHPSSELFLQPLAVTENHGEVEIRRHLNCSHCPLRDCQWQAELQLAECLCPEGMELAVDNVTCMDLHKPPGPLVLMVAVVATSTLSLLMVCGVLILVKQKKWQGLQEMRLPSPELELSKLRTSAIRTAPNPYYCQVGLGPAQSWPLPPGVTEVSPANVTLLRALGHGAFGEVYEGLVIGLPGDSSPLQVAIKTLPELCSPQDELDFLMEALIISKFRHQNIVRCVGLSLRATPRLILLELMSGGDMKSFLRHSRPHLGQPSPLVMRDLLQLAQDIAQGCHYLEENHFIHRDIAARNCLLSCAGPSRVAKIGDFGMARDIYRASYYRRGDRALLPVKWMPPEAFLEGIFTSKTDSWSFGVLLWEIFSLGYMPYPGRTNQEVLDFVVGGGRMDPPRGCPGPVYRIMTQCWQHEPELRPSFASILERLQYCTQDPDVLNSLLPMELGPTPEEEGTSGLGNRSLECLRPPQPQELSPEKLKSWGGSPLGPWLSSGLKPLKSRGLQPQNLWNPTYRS
Chain of Mast/stem cell growth factor receptor Kit (Homo sapiens), P10721 [V560G] (P10721 whole entry V560G): as the sequence (P10721 whole entry T670I) above, with V560G, I670T counted along it
Chain of Mast/stem cell growth factor receptor Kit (Homo sapiens) (P10721 whole entry): as the sequence (P10721 whole entry T670I) above, with I670T counted along it
Chain of Mast/stem cell growth factor receptor Kit (Homo sapiens), P10721 [D816V] (P10721 whole entry D816V): as the sequence (P10721 whole entry T670I) above, with I670T, D816V counted along it

On to `COc1cc(Nc2nccc(Nc3ccc4c(C)n[nH]c4c3)n2)cc(OC)c1OC`, for which the inhibition came out at 95.8% in assay [1]; 10.8% in [2]; 58.7% in assay [3]; 4.19% in [4]; 43.3% in assay [5]; 13.1% in assay [6]. In addition, the inhibition in assay [7] was 57.9%; in [8] it was 34.4%; in [9] it was 82.4%; in [10], 2.14%; in [11] it was 33.3%; in assay [12], 49.6%. In addition, the inhibition was determined as 87.4% in assay [13]; 44.5% in assay [14]; 85.6% in assay [15]; 3.5% in [16]; 14.4% in [17]; 1.57% in assay [18]. Moreover, the inhibition in assay [19] worked out at 12.3%; in [20], 21.3%.
Consider `COc1ccc(-c2oc3ncnc(N)c3c2-c2ccc(NC(=O)Nc3cc(C(F)(F)F)ccc3F)cc2)cc1`, for which the inhibition in assay [1] stood at 96%; in assay [2], 2.85%; in assay [3], 5.19%; in [4], 11.8%; in assay [5], 88.3%; in [6] it was 25.5%. In addition, the inhibition worked out at 78.6% in assay [7]; 21.1% in assay [8]; 83.9% in assay [9]; 4.21% in assay [10]; 11.2% in assay [11]; 48.4% in [12]. In addition, the inhibition turned out to be 94.8% in assay [13]; 43.3% in assay [14]; 93.2% in [15]; 11.7% in assay [16]; 66.5% in assay [17]; 9.34% in assay [18]. The values for the inhibition in assay [19] and in [20] were 63.2% and 96.6%, respectively.
As to `O=C(O[C@H]1CN[C@H](C#Cc2cc3ncnc(Nc4ccc(Cc5ccccc5)cc4)c3s2)C1)N1CCOCC1`, the inhibition in [1] was 3.44%; in assay [2], 8.25%; in [3], 1.8%; in [4], 1.94%; in assay [5] it was 0.93%; in assay [6], -0.42%. Also, the inhibition was -0.08% in assay [7]; 2.19% in assay [8]; 8.13% in [9]; 1.17% in assay [10]; 0.57% in assay [11]; 0.85% in [12]. Besides, the inhibition in [13] is 4.14%; in assay [14] it was 0.33%; in assay [15], 3.75%; in assay [16], -0.63%; in assay [17] it was 2.01%; in assay [18] it was -1.3%. For the same molecule, the inhibition in assay [19] is 4.56%; in [20], -0.21%.
`COc1ccc(-c2cc3c(N)ncnc3o2)cc1`: the inhibition in [1] is 8.52%; in assay [2], 1.15%; in [3] it was 0.89%; in assay [4] it was -0.3%; in assay [5] it was -2.59%; in [6], 4.17%. For the same molecule, the inhibition was 2.93% in [7]; 0.2% in assay [8]; 5.93% in assay [9]; -0.7% in assay [10]; 0.01% in assay [11]; -0.81% in assay [12]. Also, the inhibition is 3.66% in assay [13]; 1.13% in assay [14]; 3.28% in [15]; 0.56% in [16]; 2.01% in [17]; -2.37% in [18]. The inhibition in assay [19] is 0.32%; in assay [20], -1.04%.
On to `CCn1c(-c2nonc2N)nc2c(C#CC(C)(C)O)ncc(OC3CCNCC3)c21`, for which the inhibition in [1] is 3.87%; in assay [2], 4.97%; in [3], 6.05%; in assay [4] it was 1.16%; in assay [5], -0.54%; in assay [6], -0.47%. The inhibition was found to be 0.39% in assay [7]; 2.33% in [8]; 4.05% in [9]; 1.83% in assay [10]; 3.06% in assay [11]; 4.34% in assay [12]. Besides, the inhibition in assay [13] turned out to be 4.35%; in assay [14], 2.01%; in assay [15], 2.89%; in assay [16], 3.67%; in assay [17] it was 2.19%; in [18], 5.39%. Moreover, the results for the inhibition in assay [19] and in [20] were -3.51% and 3.1%, respectively.

As a reminder, the inhibition is the drop in the measured response relative to a control, in per cent.
